We go through 40 compounds from PubChem BioAssay (NCATS).

Values without a mark were called inactive. Entries that show only a call come without a potency. Activity calls are given as the source filed them. Calls follow the shape of the dose curve; as a rule, active = well fitted inhibition curve with a large enough effect; inconclusive = small, poorly fitted or top-dose-only effect; inactive = flat fitted curve, though single readings scatter.
Potency is read from the fitted curve at half-maximal effect.

In this assay the target is Luciferin 4-monooxygenase (Photinus pyralis) (UniProt P08659). Nature of the assay: Primary firefly luciferase (FLuc) qHTS assay for identification of artifact compounds. (AID 1845220). Also: nearly all actives have a fitted effect of over 60% in size. To be noted: purified firefly luciferase, luminescence, 5 min; series mostly up to 54.1 µM; activity change, negative = inhibition: at the top concentration. An excerpt: PI: Alexander Tropsha Ph.D.
UNC Eshelman School of Pharmacy
University of North Carolina, Chapel Hill, North Carolina
Hits from high-throughput screening (HTS) of chemical libraries are often false positives due to their interference with the assay detection technology. In response to this problem, we generated the largest publicly available library of chemical liabilities and developed a free webtool to predict HTS artifacts, both of which are described herein. More specifically, we generated, curated, and integrated HTS datasets for thiol reactivity, redox activity, and luciferase (firefly and nano) activity. Using these curated datasets, we developed and validated several Quantitative Structure-Interference Relationship (QSIR) models to predict nuisance behavior. […] These models were employed for virtual profiling of the National Center for Advancing Translational Science's (NCATS) in-house library, and 256 compounds for each assay were selected for the experimental validation of nuisance behavior. The BA for these external predictions ranged from 58 to 78% for compounds within the applicability domains of the models. […] The models developed in this study, along with aggregation models previously developed by our group (SCAM Detective) were implemented in "Liability Predictor," an online tool which may be used as part of chemical library design or for triaging HTS hits. Both the models and the curated datasets are publicly available at https://liability.mml.unc.edu/.
SEQUENCE No. (e.g., 1, 2, 3, etc.); […] (e.g., Cells, Incubation, Reagent, etc.); VALUE; DESCRIPTION.
1; Reagent; 3 uL; Luciferase substrate mixture.
2; Compounds and control; 16 nL; Kalypsis pin tool (Wako USA) equipped with a 1536-well pin head.
4; Reagent; 1 uL; Luciferase enzyme.
6; Detection; Luminescence, ViewLux microplate reader.
NOTES (numbers refer to Sequence numbers above)
1. 3 uL of luciferase substrate mixture containing D-luciferin and ATP (final concentrations of 10 uM and 10 uM, respectively) in assay buffer (10 mM Mg-acetate, 0.01% Tween-20, 0.05% bovine serum albumin, 50 mM Tris acetate, pH 7.6) was dispensed into all wells of a 1536-well assay plate (solid-bottom white plate; Greiner Bio One, Monroe, NC).
2. A Wako Pin-tool (Wako Automation, Richmond, VA) was used to transfer 16 nL of compounds (consisting of 7-plates in qHTS format, final concentration range 18.3 nM to 114 uM) or control PTC124 (final concentration range 1.22 nM to 40 uM).
3. 15 min. incubation at room temperature protected from light.
4. 1 uL of luciferase enzyme (final concentration 10 nM, Photinus pyralis luciferase) or buffer was dispensed for a final assay volume of 4 uL.
5. Plates were centrifuged (121xg, 15 seconds) and incubated for 5 minutes.
6. Samples were read for luminescence on a ViewLux CCD imager (PerkinElmer). Data were normalized to no-enzyme (0% activity) and no-inhibitor (DMSO; 100%) controls and the resulting percent inhibition data were fitted to a 4-parameter Hill equation using NCATS in-house software.
With `COc1c(Cl)cc2c([nH]c3cnccc32)c1NC(=O)c1cccnc1C`, the compound was classed as inactive.
Turning to `OCCn1cc(-c2cnc3nnn(Cc4ccc5ncccc5c4)c3n2)cn1`, the “activity change, negative = inhibition” value is -20.5%.
On the same count and under the same terms, under `O=C(c1cc(Cc2n[nH]c(=O)c3ccccc23)ccc1F)N1CCN(C(=O)C2CC2)CC1` stands -3.93%.
Turning to `O=c1[nH]c(-c2ccc(C(F)(F)F)cc2)nc2c1CSCC2`, the call was inactive.
For `CNC(=O)c1ccccc1Sc1ccc2c(/C=C/c3ccccn3)n[nH]c2c1`, the Potency is 1900 nM (active).
In the case of `Cc1n[nH]c(C)c1Cc1sc2c(c1C(=O)N1C[C@H](O)CO1)c(=O)n(C)c(=O)n2CC(C)C`, the call was inactive.
With `CC1(C)Cc2c(-c3ccccc3)c(-c3ccc(Cl)cc3)c(CC(=O)O)n2C1`, the “activity change, negative = inhibition” value is 4.83%.
Turning to `COc1ccccc1[C@H](c1cccc2ccccc12)[C@@](C)(C#N)C(=O)N1CCC(c2cccc(C(F)(F)F)c2)CC1`, the “activity change, negative = inhibition” value was 0.203%.
Regarding `S=C(NCc1ccc2c(c1)OCO2)N1CCN(c2ncnc3c2oc2ccccc23)CC1`, the outcome was inactive.
In the case of `CCc1cncnc1N1CCN(Cc2nc3ccc(C(F)(F)F)cc3[nH]2)CC1`, the “activity change, negative = inhibition” value was -2.29%.
With `C[C@H](NC(=O)Cc1cc(F)cc(F)c1)C(=O)N[C@@H]1C(=O)N(C)c2ccccc2-c2ccccc21`, the compound was classed as inactive.
With `CNC(=O)c1ccc(C)c(-n2c(C)cc(OCc3ccc(F)cc3F)c(Br)c2=O)c1`, the “activity change, negative = inhibition” value was -10.9%.
On to `CC(C)OC(=O)C1=CN(C(=O)c2ccc(F)c(F)c2)CC(C)(C)c2c1[nH]c1ccccc21`, for which the “activity change, negative = inhibition” value was -9.41%.
Regarding `Cc1cc(Nc2nc(N[C@@H](C)c3ncc(F)cn3)ncc2Cl)n[nH]1`, the compound was classed as inactive.
Same read-out and setting: then `O=C(Nc1cccnc1)N1CCC(Cc2cccc(Oc3ccc(C(F)(F)F)cn3)c2)CC1`, with “inactive”.
In the case of `CS(=O)(=O)c1ccc(C(=O)Nc2ccc(Cl)c(-c3ccccn3)c2)c(Cl)c1`, the “activity change, negative = inhibition” value is -12.1%.
As for `CCc1cc(Nc2nccc(-c3c(-c4ccc(OC)c(C(=O)Nc5c(F)cccc5F)c4)nc4ccccn34)n2)c(OC)cc1N1CCC(N2CCN(S(C)(=O)=O)CC2)CC1`, the “activity change, negative = inhibition” value was -4.63%.
For `CCOc1ccn(-c2ccc(F)cc2)c(=O)c1C(=O)Nc1ccc(Oc2ccnc(N)c2Cl)c(F)c1`, the result was inactive.
Consider `O=C1CCCC2=C1C(c1[nH]ncc1Cl)N=C(Nc1nc3ccccc3o1)N2` (stereo not given), for which the “activity change, negative = inhibition” value is 3.83%.
Consider `Clc1ccc(Nc2nnc(Cc3ccncc3)c3ccccc23)cc1`, for which the compound was called inactive.
On the same count and under the same terms, under `O=C(Nc1ccc(F)c(C(F)(F)F)c1)Nc1nnc(-c2ccncc2)s1` stands “inactive”; under `Cc1ccnc(NS(=O)(=O)c2ccc(NC(=O)Nc3ccc(S(=O)(=O)Nc4nccc(C)n4)cc3)cc2)n1`, “inactive”.
On the same count and under the same terms, under `CN(C)c1ccc(Nc2nc(N)n(C(=O)c3c(F)cccc3F)n2)cc1` stands “inactive”.
For the compound `CCCS(=O)(=O)Nc1ccc(F)c(C(=O)c2c[nH]c3ncc(Cl)cc23)c1F`, the “activity change, negative = inhibition” value is 3.05%.
With `Cn1cnc2c(F)c(Nc3ccc(Br)cc3Cl)c(C(=O)NOCCO)cc21`, the call was inactive.
On to `COc1cc(Nc2ncc3c(n2)-c2ccc(Cl)cc2C(c2c(F)cccc2OC)=NC3)ccc1C(=O)O`, for which the Potency entry was “inactive”.
As to `CCC(C)n1ncn(-c2ccc(N3CCN(c4ccc(OC[C@H]5CO[C@](Cn6cncn6)(c6ccc(Cl)cc6Cl)O5)cc4)CC3)cc2)c1=O` (stereo not given in full), the “outcome” value is “inactive [at 25.7 µM]”.
With `COc1nc(-c2ccc3c(c2)OCO3)n(-c2ccc(NC(=O)CSc3ccccc3)cc2)n1`, the “activity change, negative = inhibition” value is -4.57%.
For the compound `CN(C)c1ccc(C2Nc3ccc4ccccc4c3C3=C2C(=O)CC(C)(C)C3)cc1Br` (stereo not given), the result was inactive.
For the compound `CC(C)(Sc1ccc(CCN(CCCCC2CCCCC2)C(=O)NC2CCCCC2)cc1)C(=O)O`, the “activity change, negative = inhibition” value was 2.16%.
Consider `COc1cc(F)c(F)c(Nc2ccc(I)cc2F)c1NS(=O)(=O)C1(C[C@H](O)CO)CC1`, for which the call was inactive.
Still for that read-out and setting: then `CS(=O)(=O)c1cccc(CNc2nc(Nc3ccc4c(c3)CCC(=O)N4)ncc2C(F)(F)F)c1`, with “inactive”.
In the case of `C#Cc1cccc(Nc2ncnc3cc(OCCOC)c(OCCOC)cc23)c1`, the “activity change, negative = inhibition” value is -0.847%.
Regarding `COc1cc2nccc(Oc3ccc(NC(=O)NC4CC4)c(Cl)c3)c2cc1C(N)=O`, the result was inactive.
In the case of `CNCc1ccc(-c2[nH]c3cc(F)cc4c3c2CCNC4=O)cc1`, the “activity change, negative = inhibition” value is -2.6%.
Still for that read-out and setting: then `O=C(O)CCc1ccc(NCc2cccc(Oc3ccccc3)c2)cc1`, with -11.8%.
As for `C[C@@H]1CN(Cc2ccc(F)cc2)[C@@H](C)CN1C(=O)c1cc2c(C(=O)C(=O)N(C)C)cn(C)c2cc1Cl`, the compound was classed as inactive.
Consider `COc1cc(Oc2ccnc3cc(OC)c(OC)cc23)ccc1NC(=O)NC(C)c1nccs1` (stereo not given), for which the “activity change, negative = inhibition” value was 2.56%.
Take `CCN(CC)CCCC(C)Nc1ccnc2cc(Cl)ccc12` (stereo not given): the activity change, negative = inhibition is -3.19% [at 11.6 µM].
For `COc1cc2c(cc1OC)CN(CCc1ccc(NC(=O)c3cccc4c(=O)c5cccc(OC)c5[nH]c34)cc1)CC2`, the compound was classed as inactive.
